Compound activity: PubChem BioAssay, several laboratories
This is a sample that favours compounds with a hit; in the whole collection about 4.5% have one here.
GDH-TPI inh = counter-screen for M. tuberculosis FBA inhibitors: GDH-TPI coupled enzymes; inhibition, % at 4.8 µM; GDH-TPI coupled enzyme counterscreen, NADH absorbance; 360,000 tested, 1.2% active; AID 588335; in the data active = inhibition above about 30%;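 note: 0% = DMSO wells and 100% = wells lacking the enzyme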
PrPC surface inh = inhibitors of human cell surface prion protein PrPC; TR-FRET read-out; inhibition, % at 13.8 µM; 370,000 tested, 0.43% active; AID 720596; in the data active = inhibition above about 24%; note: 0% = median of the test wells and 100% = reference compound wells
FBA Mtb inh = inhibits M. tuberculosis FBA enzyme | 360,000 tested, 2.3% active | P9WQA3 | purified M. tuberculosis FBA, fluorescence read-out | inhibition, % at 1 µM | AID 588726; in the data active = inhibition above about 27%;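 note: 0% = vehicle and 100% = reference inhibitor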
Target sequence (P9WQA3 whole entry, looked up): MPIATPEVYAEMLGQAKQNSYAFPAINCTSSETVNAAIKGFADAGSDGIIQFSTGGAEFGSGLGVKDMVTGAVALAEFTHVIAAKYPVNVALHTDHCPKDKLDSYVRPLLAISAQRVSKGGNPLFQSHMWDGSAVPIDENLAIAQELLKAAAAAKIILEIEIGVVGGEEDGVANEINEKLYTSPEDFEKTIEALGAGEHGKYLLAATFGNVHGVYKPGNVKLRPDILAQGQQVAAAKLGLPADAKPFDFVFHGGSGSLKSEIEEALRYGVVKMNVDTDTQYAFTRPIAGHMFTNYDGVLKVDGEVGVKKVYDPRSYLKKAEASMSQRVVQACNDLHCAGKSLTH
BJeLR viability = kills HRASV12-expressing BJeLR cells | BJeLR (HRASV12) viability, CellTiter-Glo ATP luminescence, 48 h | inhibition, % (concentration not given with the values) | 300,000 tested, 0.17% active | AID 1554; in the data active = inhibition above about 50%
PfHsp40 rescue = compounds rescuing yeast from Plasmodium falciparum HSP40 toxicity; S. cerevisiae expressing PfHsp40, growth rescue, ATP luminescence; growth rescue, % at 12.5 µM; 340,000 tested, 0.68% active; AID 504582; in the data active = growth rescue above about 28%, passing the limit was not always enough;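 note: yeast W303a lacking pdr1 and pdr3 grown in galactose medium; growth measured after three days at 30 °C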
PrP UTR inh = inhibition of PrP 5' UTR reporter expression; cell-based PrP 5' UTR mRNA reporter, plate reader; inhibition, % (test concentration not listed); 340,000 tested, 0.35% active; AID 488862; in the data active = inhibition above about 52%; note: 0 = median of the neutral control wells
* marks the source's active call; other numbers are inactive results; ? = inconclusive; / = not tested or not shown; + = active, no number.

SMILES	GDH-TPI inh	PrPC surface inh	FBA Mtb inh	BJeLR viability	PfHsp40 rescue	PrP UTR inh
C=CCN1[C@H](Cc2ccccc2)COc2cccc(N3CCCC3)c2S1(=O)=O	/	8	/	/	/	/
CCCCNC(=S)N/N=C/c1cccc(OCC)c1O	33*	-3	1	-1	0	-2
Cn1c(C(=O)N2CCN(C(=O)c3ccco3)CC2)cc2c(=O)n3ccccc3nc21	19	-4	+	-14	-1	-10
Cc1nnc(SCC(=O)Nc2ccc(C(N)=O)cc2)n1-c1ccccc1	-4	0	-1	-3	-1	-21
COc1ccc(CNC(=O)O[C@H]2CC[C@@]34CCCN3C(=O)CCC[C@H]4C2)cc1OC	/	6	/	/	/	/
COc1ccc(Nc2nc(N)c(C(=O)c3ccc(F)cc3)s2)cc1	2	-2	3	36	34*	27
Cc1ccc(NC(=O)C2CCCN2S(=O)(=O)c2cccnc2)cc1C (stereo unspecified)	/	2	/	/	/	/
O=C(Nc1cccnc1)c1ccc(-c2ccc(Cl)cc2)o1	6	8	-2	0	0	-17
Oc1ccc(/C=N/Nc2ccc(C(F)(F)F)cn2)cc1	19	14	-2	10	1	-109
COc1cc(C(=O)Nc2ccc(-c3nc4cc(C)ccc4o3)c(O)c2)cc(OC)c1OC	34*	1	11	-6	1	-21
COc1cc2c(C#N)c(N3CCOCC3)nc(N)c2c(N)n1	8	2	32*	-17	-1	3
CCC[C@H]1[C@@H](OC(=O)NCc2ccc(Cl)cc2)CC[C@@]23CCCN2C(=O)CCC[C@@H]13	/	-1	/	/	/	/
COC(=O)c1cc(=O)nc2sc(-c3ccc(F)cc3)nn12	1	/	7	4	-1	-22
CCOC(=O)c1sc(=NC(=O)c2ccccc2Br)n(C)c1C	21	3	1	0	0	-157
O=C(CN1C(=O)S/C(=C/c2cccs2)C1=O)N1CCCC1	21	-9	-1	/	-1	1
COc1ccc(-n2c(SCC(=O)N(C)C3CCS(=O)(=O)C3)nc3ccc(O)cc3c2=O)cc1OC (stereo unspecified)	3	-6	3	/	-1	-15
CCc1ccccc1NC(=O)c1sc2nc(C)cc(C)c2c1N	15	-1	12	2	0	1
O=C1NC(=Nc2ccccc2)S/C1=C\c1cccnc1	33*	3	0	-3	1	-14
CCOC(=O)C1(CCCc2ccccc2)CCN(C(=O)CN2C(=O)CSC2=O)CC1	-5	-6	-1	8	-1	-15
Cc1cc(C)n2c(=O)c3ccc(Cl)cc3nc2c1C#N	11	-1	-5	2	1	-26
C=CCN(Cc1ccc2c(c1)OCO2)C(C#CC1CC1)C(C)C (stereo unspecified)	/	3	/	/	/	/
C=CCc1cccc(C=NNC(=O)c2ccco2)c1O	/	10	/	/	/	/
CCN(CC)c1ccc(C=Nc2ccc(N(C)C)cc2)c(O)c1	54*	-23	-3	-1	0	-25
CC(=O)Oc1ccc2cc(-c3ccccc3)c(=O)oc2c1	6	-5	158*	0	0	-19
CC(=O)N1CCc2cc(C(=O)CN3CCN(c4ccccn4)CC3)ccc21	13	9	3	-11	2	-24
SMILES	GDH-TPI inh	PrPC surface inh	FBA Mtb inh	BJeLR viability	PfHsp40 rescue	PrP UTR inh
Cc1cc(C)n(-c2ccc(NC(=O)C3CCN(Cc4ccccn4)CC3)cc2)n1	7	-1	1	2	-1	-2
Nn1c(SCc2ccc([N+](=O)[O-])cc2)nnc1-c1cc(-c2ccccc2)n[nH]1	/	1	/	/	/	/
C=C(C)CSc1nc2nc(C)c(Br)cc2[nH]1	36*	-7	2	5	-1	-26
CC1CCN(S(=O)(=O)c2cn(CC(=O)Nc3ccc(C#N)cc3)cn2)CC1	3	2	-8	1	0	-19
Cc1ccc(/C=N/NC(=O)c2ccncc2)o1	38*	4	-4	9	-2	-11
O=C(c1cccc(NS(=O)(=O)c2cccc([N+](=O)[O-])c2)c1)N1CCOCC1	4	-17	156*	-1	0	-19
COc1ccc2oc(-c3ccco3)cc(=O)c2c1	54*	-7	116*	10	1	-66
c1ccc2c(c1)c1c(c3ccccc32)CN2CCCC2C1 (stereo unspecified)	9	-4	21	/	76*	-1
CCOCCCNC(=O)C1(O)c2cc(Br)ccc2NC(=O)N1c1ccc(OCC)cc1 (stereo unspecified)	10	2	0	2	51*	-18
O=C(/C=C/c1cccs1)NC(=S)Nc1ccc(C(=O)O)cc1	74*	-10	1	-3	1	-6
CC(/C=N/n1cnnc1)=C\c1ccco1	39*	6	1	-3	-1	-9
COC(=O)[C@]1(Cc2ccccc2)N[C@H](CN(C)C(=O)c2ccc(C)cc2)[C@@H]2C(=O)N(Cc3ccccc3)C(=O)[C@@H]21	3	4	-2	/	47*	-20
COc1cc(NC(=O)c2ccccn2)ccc1NC(=O)c1ccccc1Cl	/	-6	/	/	/	/
Cc1ccc(S(=O)(=O)c2c(N)n(NC(=O)C3CC3)c3nc4ccccc4nc23)cc1	23	-6	181*	11	17	-1
Cc1cc([N+](=O)[O-])nn1Cc1ccc(C(=O)N/N=C/c2ccccc2)cc1	7	-3	0	2	1	-14
NC(=O)CSc1nnc2ccc(-c3ccc(F)cc3)nn12	8	6	12	13	-1	-13
O=C(c1cc(Cl)cc(Cl)c1)N1CC[C@H]2[C@H](CCCN2Cc2cc(F)cc(F)c2)C1	/	12	/	/	/	/
Cc1cccc(C)c1NC(=O)C(c1ccc(C#N)cc1)n1c(=O)c(-c2cc3ccccc3[nH]2)nc2ccccc21 (stereo unspecified)	/	7	/	/	/	/
C[C@H](NC(=O)C1CCN(S(=O)(=O)c2ccccc2)CC1)C(=O)NCc1ccc(Cl)cc1Cl	2	10	3	3	?	1
COc1ccccc1CNC(=O)c1ccc(NS(=O)(=O)c2cccs2)cc1	-12	-3	-3	-6	-2	-20
COc1cc2oc3ccccc3c(=O)c2cc1OC	22	/	+	-1	1	-28
CCOC(=O)c1sc(NC(=O)c2ccc(Br)o2)cc1C	20	7	0	1	1	-101
Cc1ccc(CSc2ncnc3onc(C)c23)cc1	-6	2	-5	-3	70*	-10
CC(=O)Nc1ccc(C(C#N)=Cc2ccc(N(C)CCC#N)cc2)cc1	31*	-4	-3	/	/	/
Cc1ccc(/C(O)=C2/C(=O)C(=O)N(Cc3cccnc3)C2c2ccccn2)cc1 (stereo unspecified)	38*	-3	3	3	-1	5
CCOC(=O)c1ccc(NC(=S)NNC(=O)c2cc(-c3cccnc3)nc3ccccc23)cc1	22	4	-1	-6	154*	-13
CSc1nc2nccc(-c3ccc(Oc4ccccc4)cc3)n2n1	20	1	4	/	-1	-5
